Measurements reported in PubChem BioAssay AID624414 (National Center for Advancing Translational Sciences (NCATS), 2012).
Screen size: about 410,000 compounds; about 480 (0.12%) were called active. The sample holds actives, similar compounds and a random draw of the others, so the mix is not that of the screen. Rule as the data show it: active = activation above about 50%; inconclusive = mostly about 30% to 49%; inactive = weaker than that.

target: Mucolipin-1 (Homo sapiens) (UniProt Q9GZU1); assay: qHTS for Agonists of the Human Mucolipin Transient Receptor Potential 1 (TRPML1); details: TRPML1-expressing cells, Ca2+ dye fluorescence, FDSS; active compounds read high; also: 0% is about no effect
From the text: Mutations of human Mucolipin transient receptor potential 1 (TRPML1) cause type IV mucolipidosis (ML4), a devastating neurodegenerative disease in young children. […] Currently, there is no treatment for ML4. […] Under physiological conditions, TRPMLs regulate membrane trafficking by transducing information about PI(3,5)P2 levels into changes in juxtaorganellar Ca2+, thereby triggering membrane fusion/fission events in the late endocytic pathways (endolysosomal trafficking). In addition, TRPML1 mediates release of Fe2+ from late endosomes and lysosomes, which is essential for cellular iron metabolism. Thus, impaired ion (Ca2+ and Fe2+) homeostasis underlies lysosomal dysfunction and ML4 phenotypes. In ML4 cells, the problem is twofold. First, defective Ca2+-dependent membrane trafficking due to TRPML1-deficiency causes accumulation of lipids and other bio-materials in the lysosome. The second strike comes from the lysosomal iron overload (due to impairment of TRPML1's Fe2+ conductivity), which converts the accumulated materials into the nondegradable (resistant to lysosomal degradation) lipofuscin (also called aging pigment) in the lysosome. Lipofuscin accumulation dramatically compromises the functions of lysosomes.
Niemann-Pick type C (NPC) disease is another lysosome storage disease (LSD) with severe neurodegeneration during the childhood. Currently, there is no cure for NPC. […] Thus, TRPML1 is likely to be an essential regulator of lysosome ion homeostasis. We specifically hypothesize that stimulating TRPML1's Fe2+/Ca2+ channel activity in the lysosome using synthetic agonists can alleviate neurodegeneration associated with ML4 or NPC.
To this end, a high throughput screen was developed in a miniaturized format to screen against the Molecular Libraries Small Molecule Repository (MLSMR) to find small molecules that act either as inhibitors or agonist against the TRPML1 channel.
NIH Chemical Genomics Center [NCGC]
NIH Molecular Libraries Probe Centers Network [MLPCN]
Assay Submitter (PI): Haoxing Xu, University of Michigan Ann Arbor
TRPML1-DL cells are dissociated from flasks, counted and, brought up to a density of 500,000 cells per mL of media containing a 1X Tet inducer. Using a Multidrop Combi, 3uL of this cell solution is dispensed to each well of a 1536 TC treated, black, clear bottom hi base plate for a final cell density of 1,500 cells per well. The assay plates are incubated overnight (approximately 16 hours) at 37 degrees C and 5% CO2. Using a Multidrop Combi, 2uL of ABD Ca8 no wash dye plus quencher is added to each well. The assay plates incubate at room temperature in the dark for 45-90 minutes. The assay plate is read on the FDSS using the following protocol: 10 second baseline read, 23nL of compounds and controls are added using 1536 pintool, agonist read for 110 seconds, 1 uL EC80 addition (4uM final 54-4 diluted in media), antagonist read for 110 seconds.

Chain of Mucolipin-1 (Homo sapiens) (Q9GZU1 whole entry, looked up, the tested form may be a part): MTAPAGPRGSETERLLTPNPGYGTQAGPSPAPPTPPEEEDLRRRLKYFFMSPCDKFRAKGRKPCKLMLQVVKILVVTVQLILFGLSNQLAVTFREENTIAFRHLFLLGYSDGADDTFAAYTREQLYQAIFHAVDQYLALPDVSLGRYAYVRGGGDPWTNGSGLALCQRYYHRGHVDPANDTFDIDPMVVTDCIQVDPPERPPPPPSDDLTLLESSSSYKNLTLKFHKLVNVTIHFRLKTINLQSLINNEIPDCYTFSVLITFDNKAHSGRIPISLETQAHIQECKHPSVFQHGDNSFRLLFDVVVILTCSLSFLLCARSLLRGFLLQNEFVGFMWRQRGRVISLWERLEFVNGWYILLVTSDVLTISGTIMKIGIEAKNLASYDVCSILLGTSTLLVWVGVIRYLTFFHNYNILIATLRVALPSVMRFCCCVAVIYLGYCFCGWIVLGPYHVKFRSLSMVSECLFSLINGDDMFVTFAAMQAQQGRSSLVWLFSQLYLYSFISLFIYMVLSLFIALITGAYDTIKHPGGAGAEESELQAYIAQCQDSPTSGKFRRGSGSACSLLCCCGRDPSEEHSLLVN

activation, active:
CN(C)c1ccc(/C=C/C=C/c2ccnc3ccccc23)cc1 52.7%, CC(C)(C)OC(=O)N1CCC(c2c(C(=O)N3CCN(c4cccc(Cl)c4)CC3)cnn2-c2cccc(Cl)c2)CC1 69.8%, CN(C)c1ccc(/C=C2\NC(=S)N(Cc3ccccc3)C2=O)cc1 66.5%, CCN(CC)c1ccc2cc(C(N)=O)/c(=N\NC(=O)c3ccncc3)oc2c1 81%, CN1C(=O)c2cccc3c(N)ccc(c23)C1=O 85.5%, CCN1/C(=C/c2ccc3ccc(C)cc3[n+]2CC)Sc2ccccc21 70.1%

activation, inactive:
O=C(Nc1ccccc1C(F)(F)F)c1nc(S(=O)(=O)Cc2ccccc2F)ncc1Cl 0.0634%, C=C1C=C(C(F)F)n2ncc(C(=O)NCCc3ccccc3OC)c2N1 -1.28%, COCC(C)NS(=O)(=O)c1ccc(N2CCCCS2(=O)=O)cc1 (centres undefined) -0.459%, O=C1COc2ccc(-c3csc(-c4ccc(Cl)cc4)n3)cc2N1 -0.602%, CCCCSc1ncnc2c1sc1nc(N3CCOCC3)c3c(c12)CCCC3 0.201%, COC(=O)C(CC(C)C)NS(=O)(=O)c1cc(Br)ccc1Br (centres undefined) 1.9%, CN(C(=N)N)c1ccc(/C=C2\C=Cc3ccccc32)cc1 -0.285%, O=C(Nc1ccccc1)c1ccccc1OCc1ccccc1 0.0539%, CCOc1n[nH]c(-c2ccccc2)n1 0%, Cc1nc(N2CCN(c3ccccn3)CC2)c2c(C)c(C(=O)Nc3ccc(F)c(Cl)c3)sc2n1 -0.23%, CCOC1=C2[C@H]([C@H]3C(=O)N(c4ccccc4)C(=O)[C@H]3C1)[C@@H](c1ccccc1)N(S(=O)(=O)c1ccc(C)cc1)[C@H]2c1ccccc1 -0.217%, O=C(NC1CC(=O)N(c2ccc(F)cc2)C1)c1cccs1 (centres undefined) -0.226%, CCOC(=O)c1c(NC(=O)COc2cc(C)ccc2C(C)C)sc(C)c1C 1.35%, O=C(c1cnn2c1NC(=C1CC1)C=C2C(F)F)N1CCc2ccccc2C1 -0.995%, COc1ccc(C(=O)NCC(c2ccc(N(C)C)cc2)N2CCc3ccccc32)c(OC)c1 (centres undefined) -0.0968%, CCOCCCNC(=O)c1ccc2nc(CCc3ccccc3)oc2c1 2.82%, S=c1[nH]c(=S)c2n[nH]nc2[nH]1 0%, COc1ccc(C(=O)c2oc3ccccc3c2NC(=O)COc2cccc(C)c2)cc1 -0.131%, Cc1ccc(NC(=O)c2ccc(CN3CC(=O)N4CCCCC4C3=O)cc2)c(Cl)c1 (centres undefined) 2.76%, OCC(O)C(O)C(O)C(O)C=Nc1ccc(/C=C/c2ccnc3ccccc23)cc1 (centres undefined) 6.02%, CCOC(=O)c1ccc(NC(=O)CC2C(=O)N(c3ccccc3)C(=O)N2Cc2cccs2)cc1 (centres undefined) 0.378%, O=C(COC(=O)c1ccccc1OCCOc1ccccc1)Nc1cccc(Br)c1 -1.41%, COc1ccc(-c2cc(C(=O)Nc3sc4c(c3C(N)=O)CCCC4)no2)cc1 0.03%, Clc1cccc[n+]1CCCC[n+]1ccccc1Cl -0.384%, NC(=O)c1ccc(NC(=O)COC(=O)C(Cc2ccccc2)NC(=O)c2ccccc2)cc1 (centres undefined) 4.33%, CC(=O)c1ccc(NS(=O)(=O)c2ccc(-c3cc(C)no3)s2)cc1 -0.182%, CCC(=O)N(Cc1ccccc1)c1ccccn1 -0.645%, COc1ccccc1CN1CCC(CNC(=O)c2cnn(-c3cccc(Cl)c3)c2C2CCN(C(=O)OC(C)(C)C)CC2)CC1 1.58%, NC(=O)Nc1ccc(/C=C/c2ccnc3ccccc23)cc1 -0.0317%, C/C(=N\NC(N)=S)c1ccncc1 0%, CN(C)c1ccc(/C=C/c2sc3ccccc3[n+]2CCCCBr)cc1 6.96%, OC(Cc1ccc2ccccc2n1)c1ccc(Cl)c(Cl)c1 (centres undefined) 0.0951%, CCN(CC)c1ccc(/C=C/c2c(C)cnc3ccc(C)cc23)cc1 11.4%, CN(CCC#N)c1ccc(C=O)cc1 -0.222%, CC(=O)Nc1ccc(S(=O)(=O)N2N=NC3C2C2CC4C3(CN(C(=O)OC(C)(C)C)S4(=O)=O)O2)cc1 (centres undefined) 0.118%, CN(C)C1=C2C=CC=CC2/C(=C2/C=Cc3ccccc32)C=C1 (centres undefined) -0.475%, O=C(COc1ccccc1C(=O)Nc1ccccc1)Nc1cccc(F)c1 -0.0642%, CN(CC(=O)Nc1ccc(F)cc1)CC(=O)N1CCCCC1 -0.517%, O=C1CC(c2ccccc2)CC2=C1C(c1ccco1)n1nc(C(F)(F)F)nc1N2 (centres undefined) -1.28%, CCCCOc1ccc(C(=O)NO)cc1 -0.809%, COc1ccccc1N1CCN(c2ncnc3onc(-c4ccc(F)cc4)c23)CC1 0.772%, CCN(CC)/[N+]([O-])=N/OCOC(=O)Cc1c(C)n(C(=O)c2ccc(Cl)cc2)c2ccc(OC)cc12 1.25%, CC(C)(C)c1ccc(C(=O)C[N+]2(C)CCCc3ccccc32)cc1 (centres undefined) -0.62%, CC(C)c1ccc(NC(=O)Cn2nnc(C(=O)NCCc3ccccc3)c2N)cc1 1.91%, COc1ccccc1NC(=O)CSC1=Nc2ccccc2C2=NC(CC(=O)NCc3cccs3)C(=O)N12 (centres undefined) 3.51%, CC1(C)C=Cc2c(ccc(C(=O)/C=C/c3ccccc3)c2O)O1 19.2%, Cc1cc(C)cc(NC(c2nnc(-c3cccc(F)c3)o2)c2ccc(F)cc2Cl)c1 (centres undefined) 0.152%, Cc1cccc(-c2nnc(SC(C)C(=O)Nc3ccccc3)n2C)c1 (centres undefined) -0.995%, Cc1cccc(-n2ncc(C(=O)N3CCC(C)CC3)c2C2CCN(C(=O)OC(C)(C)C)CC2)c1 0.455%, COc1cc(OC)c(OC)cc1/C=C1\C=Cc2ccccc21 -0.666%, CCn1c2ccccc2c2cc(CN3CCN(Cc4cccc(Cl)c4)CC3)ccc21 1.83%, c1ccc(Cn2nnc3c(N4CCCCC4)ncnc32)cc1 -0.998%, CCC(C)N(c1ccc(/C=C/c2ccnc3ccccc23)cc1)C(C)CC (centres undefined) 18.2%
